Screens as filed in PubChem.
KLK7 zymogen act = proKLK7 zymogen activators, primary screen, biochemical, fluorescence intensity; Kallikrein-7 (Homo sapiens), P49862; purified proKLK7, EDANS-DABCYL substrate fluorescence; 100% is mature enzyme control, 0% vehicle; activation, % at 7 µM; 370,000 tested, 0.9% active; AID 652039, 2013;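 active means activation above the mean of all tested compounds plus 3 SD, computed per campaign excluding outliers beyond control limits, cut at about 13% in these data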
Target sequence (P49862 whole entry, looked up): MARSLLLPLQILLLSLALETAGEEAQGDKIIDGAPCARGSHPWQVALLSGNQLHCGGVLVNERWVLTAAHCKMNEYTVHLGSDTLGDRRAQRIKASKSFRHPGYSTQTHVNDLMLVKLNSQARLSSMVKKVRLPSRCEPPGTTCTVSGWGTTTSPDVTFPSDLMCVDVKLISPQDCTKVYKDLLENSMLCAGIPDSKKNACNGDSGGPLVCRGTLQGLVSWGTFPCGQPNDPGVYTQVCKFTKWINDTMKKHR
DSG3 Ab inh = inhibitors of pemphigus antibody binding to DSG3, primary screen, biochemical, bead-based, flow cytometry, scFv-GFP; 310,000 tested, 0.48% active; DSG3-coupled beads, scFv-anti-DSG3-GFP binding; stronger effect = lower value; Desmoglein-3 (Homo sapiens), P32926; binding (percent of control), % at 10 µM;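 active means binding more than 3 SD below its plate's average and above zero; inconclusive means below that plate limit but binding exactly zero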;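 further: hits lower antibody fragment binding to DSG3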
MPTP block = mitochondrial permeability transition pore inhibitors, primary screen, biochemical, isolated mouse mitochondria, absorbance | Ca2+ swelling absorbance, 30 min | inhibition, % at 10 µM | 360,000 tested, 1.4% active | AID 602449, 2012;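 active means inhibition of 50% or more, scaled per plate between neutral and stimulator controls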
ADAM17 inh = ADAM17 inhibitors, primary screen, biochemical, QFRET. Disintegrin and metalloproteinase domain-containing protein 17 (Homo sapiens), P78536. recombinant ADAM17, EDANS/DABCYL FRET peptide cleavage. inhibition, % at 6.95 µM. AID 720648, 2013. 370,000 tested, 0.83% active;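 active means inhibition above the mean of compounds lying between control limits plus 3 SD, set per campaign, cut at about 8.5% in these data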
rCAG binder = binders of r(CAG) RNA repeats, primary screen, biochemical, fluorescence; 370,000 tested, 1.3% active; r(CAG) RNA repeat, TO-PRO-1 dye displacement fluorescence; inhibition, % at 3 µM; AID 651821, 2012;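 active means inhibition above the plate cutoff, the mean of all test compounds on that plate plus 3 SD, cut at about 35% in these data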;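 further: higher means more dye released from RNA so lower well fluorescence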
ADAM10 inh = human ADAM10 inhibitors, primary screen, biochemical, QFRET, HTS. Disintegrin and metalloproteinase domain-containing protein 10 (Homo sapiens), O14672. recombinant ADAM10, EDANS/DABCYL FRET peptide cleavage, 3 h. inhibition, % at 7 µM. 370,000 tested, 0.62% active. AID 720582, 2013;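 active means inhibition above a per-campaign cutoff equal to the mean of compounds falling between control-based bounds plus 3 SD, cut at about 20% in these data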
KLK7 act conf = proKLK7 zymogen activators, confirmation, biochemical, fluorescence intensity, triplicate; activation, % at 7 µM; shares compounds with KLK7 zymogen act; AID 686949, 2013; 3,200 tested, 68% active; purified proKLK7, EDANS-DABCYL substrate fluorescence; scaled: vehicle 0, mature enzyme 100;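 active means activation, as change over the incubation, above the mean of all tested compounds plus 3 SD, cut at about 13% in these data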
EDANS interfere = EDANS-DABCYL substrate optical interference, artefact control for kallikrein-7 zymogen activator project, biochemical, fluorescence intensity, high throughput; activation, % at 7 µM; no enzyme, 4 h; solvent 0%, active enzyme control 100%; 3,200 tested, 80% active; shares compounds with KLK7 zymogen act;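 active means activation above the all-compound mean plus 3 SD, ignoring values outside control-based bounds, cut at about 4.8% in these data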;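 further: value is the 4 h activation minus the activation read at time zero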
EDANS interf = optically interferes with EDANS-DABCYL fluorescence, kallikrein-7 activator counter-screen; 250 tested, 20% active; EC50, µM; shares compounds with KLK7 zymogen act; EDANS-DABCYL peptide fluorescence interference, no enzyme;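 active means compounds that raise the fluorescence signal in this interference counterscreen, with EC50 at or below 10 µM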;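 further: intact quenched peptide substrate alone read at 355 nm excitation and 520 nm emission; signal is fluorescence gain from T0 to T4 after four hours at room temperature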
Hits are given with their value. A selection: hits, their analogues and other compounds. The true share with any hit is near 4.7%.

How did CCC(C)NC(=O)c1cc2c(=O)n3cccc(C)c3nc2s1 (centres undefined) do in these assays?
KLK7 zymogen act: 20; DSG3 Ab inh: inactive; MPTP block: inactive; ADAM17 inh: inactive; rCAG binder: inactive; ADAM10 inh: inactive; KLK7 act conf: 18; EDANS interfere: inactive; EDANS interf: inactive

What do the screens show for `N#Cc1cnn2c3c(cnc12)C(=O)N1CCc2ccccc2C1C3` (centres undefined)?
KLK7 zymogen act: 76.6; DSG3 Ab inh: inactive; MPTP block: inactive; ADAM17 inh: inactive; rCAG binder: inactive; ADAM10 inh: inactive; KLK7 act conf: inactive; EDANS interfere: inactive

How did CC(C)Cn1c(-c2ccc(C#N)cc2)nc2c1c(=O)[nH]c(=O)n2CC(C)C do in these assays?
KLK7 zymogen act: 18; DSG3 Ab inh: inactive; MPTP block: inactive; ADAM17 inh: inactive; rCAG binder: inactive; ADAM10 inh: inactive; KLK7 act conf: inactive; EDANS interfere: inactive

Results for CCN(CC)S(=O)(=O)c1cccc2cc(C(=O)O)c(O)cc12 ?
KLK7 zymogen act: 22; MPTP block: inactive; ADAM17 inh: inactive; rCAG binder: inactive; ADAM10 inh: inactive; KLK7 act conf: 74; EDANS interfere: 73

Results for CCCCCCCCN1C(=O)[C@@H](CC(=O)NCCc2ccccc2OC)C[C@@]2(C(=O)OC)C1=C[C@H](COCc1ccccc1)O[C@@H]2C ?
KLK7 zymogen act: inactive; ADAM17 inh: inactive; rCAG binder: inactive; ADAM10 inh: inactive

Results for Cc1ccccc1-c1c(C)oc2cc(O)ccc2c1=O ?
KLK7 zymogen act: 58; DSG3 Ab inh: inactive; MPTP block: inactive; ADAM17 inh: inactive; rCAG binder: inactive; ADAM10 inh: inactive; KLK7 act conf: 71; EDANS interfere: 74

How did CCOC(=O)C1=C(C)OC(N)=C(C#N)C1c1cc2c(cc1[N+](=O)[O-])OCO2 (centres undefined) do in these assays?
KLK7 zymogen act: 28.7; DSG3 Ab inh: inactive; MPTP block: inactive; ADAM17 inh: inactive; rCAG binder: inactive; ADAM10 inh: inactive; KLK7 act conf: 15.2; EDANS interfere: 15.0

How did O=C(N1CCOCC1)N1CCN(S(=O)(=O)c2cccc([N+](=O)[O-])c2)CC1 do in these assays?
KLK7 zymogen act: inactive; DSG3 Ab inh: inactive; MPTP block: inactive; ADAM17 inh: inactive; rCAG binder: inactive; ADAM10 inh: inactive

What do the screens show for `COc1ccc2c(c1)c1ncn(CC3CCCO3)c(=O)c1n2C` (centres undefined)?
KLK7 zymogen act: 12.8; DSG3 Ab inh: inactive; MPTP block: inactive; ADAM17 inh: inactive; rCAG binder: inactive; ADAM10 inh: inactive; KLK7 act conf: inactive; EDANS interfere: inactive

How did CCOc1ccccc1N=c1oc2cc(O)ccc2cc1C(=O)NCC1CCCO1 (centres undefined) do in these assays?
KLK7 zymogen act: 88; DSG3 Ab inh: inactive; MPTP block: inactive; ADAM17 inh: inactive; rCAG binder: inactive; ADAM10 inh: inactive; KLK7 act conf: inactive; EDANS interfere: 14

How did O=C(C[C@@H]1C[C@@H]2c3cc(NS(=O)(=O)c4ccc(F)cc4)ccc3O[C@@H]2[C@@H](CO)O1)NC1CCCCC1 do in these assays?
KLK7 zymogen act: inactive; DSG3 Ab inh: inactive; MPTP block: inactive; ADAM17 inh: inactive; rCAG binder: inactive; ADAM10 inh: inactive

Results for CCC(=O)[C@@H](C)[C@@H](OC(C)=O)[C@H](C)C[C@@H](C)[C@H]1OC(=O)C[C@@]2(O)CC=C(C)C(O2)C(C)=CCCC[C@H](O[C@H]2C[C@@H](OC(N)=O)[C@H](OC(C)=O)[C@@H](C)O2)C=C[C@H](C)C[C@H]1C ?
KLK7 zymogen act: inactive; MPTP block: inactive; ADAM17 inh: inactive; rCAG binder: inactive; ADAM10 inh: inactive

What do the screens show for `CCN1C(=O)c2cccc3c(S(=O)(=O)NCCc4c[nH]c5ccccc45)ccc1c23`?
KLK7 zymogen act: 15; MPTP block: inactive; ADAM17 inh: inactive; rCAG binder: inactive; ADAM10 inh: inactive; KLK7 act conf: 37; EDANS interfere: 55

What do the screens show for `Cc1ccc(Cc2c(-c3ccc(F)cc3)nc3c(C)cc(Br)cn23)cc1`?
MPTP block: inactive

What do the screens show for `COc1ccc2c(c1)c1ncn(CCCN3CCOCC3)c(=O)c1n2C`?
KLK7 zymogen act: 14.6; DSG3 Ab inh: inactive; MPTP block: inactive; ADAM17 inh: inactive; rCAG binder: inactive; ADAM10 inh: inactive; KLK7 act conf: inactive; EDANS interfere: 20.2

Results for CCOC(=O)C1CCN(c2cc3c(cc2NC(=O)c2ccccc2)n(C)c(=O)n3C)CC1 ?
KLK7 zymogen act: 19.6; DSG3 Ab inh: inactive; MPTP block: inactive; ADAM17 inh: inactive; rCAG binder: inactive; ADAM10 inh: inactive; KLK7 act conf: inactive; EDANS interfere: 12.0

What do the screens show for `O=C(Cn1cc(-c2ccccn2)nn1)NS(=O)(=O)c1cccc(OC(F)F)c1`?
KLK7 zymogen act: inactive; MPTP block: inactive; ADAM17 inh: inactive; rCAG binder: inactive; ADAM10 inh: inactive

Results for COc1cc(C2C(C#N)=C(N)OC3=C2C(=O)CC(C)(C)C3)c([N+](=O)[O-])cc1OC (centres undefined) ?
KLK7 zymogen act: 20.1; DSG3 Ab inh: inactive; MPTP block: inactive; ADAM17 inh: inactive; rCAG binder: inactive; ADAM10 inh: inactive; KLK7 act conf: 20.6; EDANS interfere: 18.0

Results for CC(C)(C)S(=O)(=O)N1Cc2cc(CO)ccc2[C@H]1CCO ?
KLK7 zymogen act: inactive; ADAM17 inh: inactive; rCAG binder: inactive; ADAM10 inh: inactive

What do the screens show for `CCCC1(C(=O)O)NC(c2ccccc2O)C2C(=O)N(Cc3ccccc3)C(=O)C21` (centres undefined)?
KLK7 zymogen act: inactive; DSG3 Ab inh: inactive; MPTP block: inactive; ADAM17 inh: inactive; rCAG binder: inactive; ADAM10 inh: inactive

Results for COC(=O)C1=C(C)N(Cc2ccc(F)cc2)C(=S)NC1c1cccc(Br)c1 (centres undefined) ?
KLK7 zymogen act: inactive; ADAM17 inh: inactive; rCAG binder: inactive; ADAM10 inh: inactive

Results for O=[N+]([O-])c1ccc(O)c(C=Nc2ccc3nc(-c4ccccc4)[nH]c3c2)c1 ?
KLK7 zymogen act: 64.6; MPTP block: inactive; ADAM17 inh: inactive; rCAG binder: inactive; ADAM10 inh: inactive; KLK7 act conf: 57.5; EDANS interfere: 62.7
